Data on 20 compounds can be found in the supplement of paper PMC6805474.

The test system of assay [1] is Schistosoma mansoni schistosomula (NMRI). Kind of assay: phenotypic severity score (0-4); higher = more antischistosomal effect, active = 2 or more. The following applies: 10 µM.
The subject of assay [2] is Schistosoma mansoni schistosomula (Liberian). As to the kind of experiment: drug effect (1 - score/DMSO control score) (fraction); higher = more antischistosomal effect, active = 0.5 or more; extreme values may be limits of the assay. The following applies: 10 µM. In a few lines:
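Schistosomula of the Liberian strain of Schistosoma mansoni were mechanically transformed from cercariae, pre-incubated for at least 12 h, and placed at 50 per well in flat-bottom 96-well plates with Medium 199 containing 5% FCS. Compounds were tested in duplicate at 10 µM at 37 °C and 5% CO2, alongside wells holding 0.1% DMSO. Parasites were scored visually at 10× after 24, 48 and 72 h on a quarter-point scale running from 3 (normal) to 0 (dead). Drug effect came from the mean test-well score relative to the mean DMSO-well score, with negative values set to zero and plates accepted only when the DMSO wells averaged at least 2.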

Values without a mark were called inactive.
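Throughout, for phenotypic severity score (0-4): visual microscopic scoring of shape, motility and density changes versus 0.5% DMSO solvent controls, one point per descriptor, degeneracy or death scored 4, mean of duplicate wells.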

Regarding `O=C(Nc1ccc(C(F)(F)F)c(C(F)(F)F)c1)c1cc(Cl)ccc1O`, the phenotypic severity score in assay [1] (24 h), in assay [1] (48 h) and in assay [1] (72 h) was 4 (active) in each case. Besides, the drug effect in assay [2] (24 h), in assay [2] (48 h) and in assay [2] (72 h) was 1 (active) in each case.
As for `c1cc(C2=NCCN2)cc(-c2cc(-c3ccc(C4=NCCN4)cc3)no2)c1`, the phenotypic severity score in assay [1] (24 h), in assay [1] (48 h) and in assay [1] (72 h) was 0 in each case. The drug effect is 0.1 in assay [2] (24 h), 0.111 in assay [2] (48 h) and 0.125 in assay [2] (72 h).
Consider `CS(=O)(=O)N1CCC(Cn2nc(Cc3cccc4ccccc34)c3c(N)ncnc32)CC1`, for which the phenotypic severity score in assay [1] (24 h), in assay [1] (48 h) and in assay [1] (72 h) was 0 in each case. Moreover, the drug effect in assay [2] (24 h) is 0.1; in assay [2] (48 h), 0.568 (active); in assay [2] (72 h), 0.636 (active).
`c1ccc(C[C@@H]2CN(c3nccc(Oc4ccc(-n5ccnc5)cc4)n3)CCN2)cc1`: the phenotypic severity score in assay [1] (24 h), in assay [1] (48 h) and in assay [1] (72 h) was 0 in each case. Also, the drug effect in assay [2] (24 h) was 0.1; in assay [2] (48 h), 0.111; in assay [2] (72 h), 0.188.
With `COc1ccc(N(CCc2cccc(C)n2)C(=O)C2CCCCC2)cc1`, the values for the phenotypic severity score in assay [1] (24 h), in assay [1] (48 h) and in assay [1] (72 h) were 0, 2 (active) and 1, respectively. Further, the drug effect in assay [2] (24 h) is 0.15; in assay [2] (48 h), 0.2; in assay [2] (72 h), 0.111.
Take `COc1ccc(CN2CCOc3ccc(C(C)(O)CN(C)C)cc3C2)cc1C` (stereo not given): the figures for the phenotypic severity score in assay [1] (24 h), in assay [1] (48 h) and in assay [1] (72 h) were 0, 0 and 1, respectively. The drug effect is 0.1 in assay [2] (24 h), 0.0556 in assay [2] (48 h) and less than 0 in assay [2] (72 h).
As to `c1ccc(-c2[nH]c3ccccc3c2C(c2ccccn2)N2CCCC2)cc1` (stereo not given), the phenotypic severity score in assay [1] (24 h), in assay [1] (48 h) and in assay [1] (72 h) was 4 (active) each time. Besides, the drug effect in assay [2] (24 h), in assay [2] (48 h) and in assay [2] (72 h) was 1 (active) throughout.
For the compound `Clc1ccc(Cl)c(CO[C@H]2CCCC[C@@H]2n2ccnc2)c1`, the phenotypic severity score in assay [1] (24 h), in assay [1] (48 h) and in assay [1] (72 h) was 0 each time. In addition, the values for the drug effect in assay [2] (24 h), in assay [2] (48 h) and in assay [2] (72 h) were 0.2, 0.167 and 0.25, respectively.
On to `COc1ccc(C2=NN(C3CCCCCC3)C(=O)C2(C)C)cc1OCCCCOc1ccc(-c2nn[nH]n2)cc1`, for which the phenotypic severity score was 1 in assay [1] (24 h), 0 in assay [1] (48 h) and 0 in assay [1] (72 h). The figures for the drug effect in assay [2] (24 h), in assay [2] (48 h) and in assay [2] (72 h) were 0.182, 0.2 and 0.127, respectively.
Turning to `N=C(N)c1ccc(OCCCCCOc2ccc(C(=N)N)cc2)cc1`, the phenotypic severity score in assay [1] (24 h), in assay [1] (48 h) and in assay [1] (72 h) was 0 throughout. Also, the drug effect in assay [2] (24 h), in assay [2] (48 h) and in assay [2] (72 h) was less than 0 throughout.
As to `CNCCC(Oc1ccc(C(F)(F)F)cc1)c1ccccc1` (stereo not given), the phenotypic severity score in assay [1] (24 h), in assay [1] (48 h) and in assay [1] (72 h) was 0 throughout. The drug effect in assay [2] (24 h) is 0.05; in assay [2] (48 h), 0.0811; in assay [2] (72 h) it was 0.333.
Turning to `Cc1ccc(S(=O)(=O)N2CCN(C(=O)c3cc(-c4ccccc4)[nH]n3)CC2)cc1`, the figures for the phenotypic severity score in assay [1] (24 h), in assay [1] (48 h) and in assay [1] (72 h) were 2 (active), 2 (active) and 1, respectively. Moreover, the drug effect is 0.455 in assay [2] (24 h), 0.75 (active) in assay [2] (48 h) and 0.836 (active) in assay [2] (72 h).
Take `COc1ccc(C2=NCCN2)cc1-c1cn(-c2cccc(C3=NCCN3)c2)nn1`: the phenotypic severity score in assay [1] (24 h), in assay [1] (48 h) and in assay [1] (72 h) was 0 each time. The values for the drug effect in assay [2] (24 h), in assay [2] (48 h) and in assay [2] (72 h) were 0.1, 0.111 and 0.25, respectively.
`Brc1c(-c2ccc3c(c2)OCO3)nc2ncccn12`: the phenotypic severity score in assay [1] (24 h), in assay [1] (48 h) and in assay [1] (72 h) was 0 each time. Further, the drug effect in assay [2] (24 h) was 0.182; in assay [2] (48 h), 0.2; in assay [2] (72 h) it was 0.127.
Turning to `Nc1ncnc2c1ncn2C[C@@H](O)[C@@H](O)C(=O)O`, the phenotypic severity score in assay [1] (24 h), in assay [1] (48 h) and in assay [1] (72 h) was 0 each time. Besides, the drug effect in assay [2] (24 h) was 0.1; in assay [2] (48 h) it was 0.189; in assay [2] (72 h), 0.222.
On to `Cc1cnc(N2CCN[C@@H](Cc3ccccc3)C2)nc1Oc1ccc(-n2ccnc2)cc1`, for which the phenotypic severity score in assay [1] (24 h), in assay [1] (48 h) and in assay [1] (72 h) was 4 (active) each time. Moreover, the drug effect was 0.3 in assay [2] (24 h), 0.556 (active) in assay [2] (48 h) and 1 (active) in assay [2] (72 h).
On to `c1ccc(Oc2ccc(-c3cc(N4CCOCC4)[nH]n3)cc2)cc1`, for which the phenotypic severity score in assay [1] (24 h), in assay [1] (48 h) and in assay [1] (72 h) was 0 throughout. Moreover, the drug effect in assay [2] (24 h) is 0.15; in assay [2] (48 h), 0.297; in assay [2] (72 h), 0.152.
Take `O=C(Nc1cccc(-c2ccc(NCCCN3CCCC3)nc2)c1)c1ccccc1`: the phenotypic severity score in assay [1] (24 h) was 1; in assay [1] (48 h), 2 (active); in assay [1] (72 h), 4 (active). Further, the drug effect in assay [2] (24 h) was 0.2; in assay [2] (48 h) it was 0.459; in assay [2] (72 h), 0.515 (active).
For the compound `OCc1ccc(-c2cncc(Nc3cccc(Cl)c3)c2)cc1`, the phenotypic severity score in assay [1] (24 h), in assay [1] (48 h) and in assay [1] (72 h) was 0 throughout. For the same compound, the drug effect is 0.1 in assay [2] (24 h), 0.0811 in assay [2] (48 h) and 0.152 in assay [2] (72 h).
Take `CC(=O)Oc1ccccc1C(=O)Nc1ncc([N+](=O)[O-])s1`: the phenotypic severity score in assay [1] (24 h) is 2 (active); in assay [1] (48 h), 4 (active); in assay [1] (72 h) it was 4 (active). Moreover, the drug effect in assay [2] (24 h) was 0.2; in assay [2] (48 h) it was 0.297; in assay [2] (72 h), 0.556 (active).
